# Where “and” joins values, the source holds several entries; their conditions need not be identical. Equal values may be shown once. Inconclusive results are not listed. Entries that show only a call come without a potency. A structure can be active in one record and inactive in another. Calls of active or inactive are those of the source. Unless noted, calls come from the whole dose curve; as a rule, active = well fitted curve in the direction sought with a large enough effect in the repeat runs; inconclusive = weak or mixed curves; inactive = no such curve, though single readings can be large; an effect the other way counts as inactive or inconclusive.
# Tests used:
# [1] = qHTS assay for small molecules that induce genotoxicity in human embryonic kidney cells expressing luciferase-tagged ATAD5 (AID 651632); note: nearly all actives have a fitted effect of over 15% in size; note: potency is the fitted concentration of half-maximal effect
# Method in brief: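 Luminescence read-out: after 16 hr compound exposure at 37C, ATAD5-luciferase HEK293T cells received Amplite, 30 min RT, then CCD imaging. A rise in signal marks genotoxic stress.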
# [2] = qHTS assay for small molecule agonists of the p53 signaling pathway - cell viability (AID 651633; calls by dose curve; note: nearly all actives have a fitted effect of over 30% in size; note: potency is the fitted concentration of half-maximal effect)
# Method in brief: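 Viability counter-read: CellTiter-Glo luminescence (30 min, room temperature) in the same p53RE-bla plates. These plates had been exposed to compounds for 16 h at 37 C.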
# [3] = qHTS assay for small molecules that induce genotoxicity in human embryonic kidney cells expressing luciferase-tagged ATAD5 - cell viability (AID 651634; calls by dose curve; note: nearly all actives have a fitted effect of over 25% in size; note: potency is the fitted concentration of half-maximal effect)
# Method in brief: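 HEK293T ATAD5-luc cells, 2,000/well; compound 15.5 hr, 37C/5% CO2; CellTiter-Fluor 30 min, 37C; fluorescence read.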
# [4] = qHTS assay for small molecule disruptors of the mitochondrial membrane potential - cell viability (AID 720634; calls by dose curve; note: nearly all actives have a fitted effect of over 20% in size; note: potency is the fitted concentration of half-maximal effect)
# Method in brief: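 Luminescence from CellTiter-Glo (ATP content) gave viability in HepG2 cells, read in the same wells as the MMP dye assay after 1 hr compound exposure at 37 C.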
# [5] = qHTS assay for small molecule disruptors of the mitochondrial membrane potential (AID 720635); note: potency is the fitted concentration of half-maximal effect
# Method in brief: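 Mitochondrial membrane potential tracked with Mito-MPS dye, red aggregates (ex 540/em 590 nm) against green monomers (ex 490/em 535 nm). Compound treatment 1 hr at 37C, dye 30 min in HepG2.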
# [6] = qHTS assay to test for compound auto fluorescence at 535 nm (green) in HepG2 cells (AID 720675)
# [7] = qHTS assay to test for compound auto fluorescence at 460 nm (blue) in HEK293 cells (AID 720678)
# Method in brief: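 HEK293, 2,000 cells/well, 10% dialyzed FBS; attach 4-5 hr 37C; pin compound or DMSO; o/n 37C/5% CO2; fluorescence 405/460 nm; triamterene-equivalent units.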
# [8] = qHTS assay to test for compound auto fluorescence at 590 nm (red) in HEK293 cells (AID 720679)
# Method in brief: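 Intensity at 540nm excitation and 590nm emission is reported as Rose Bengal sodium-equivalent autofluorescence. Measurements followed overnight exposure (37C, 5% CO2) of HEK293 cells, 2,000 per well, to 23 nL compound.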
# [9] = qHTS assay to test for compound auto fluorescence at 535 nm (green) in HEK293 cells (AID 720680)
# [10] = qHTS assay to test for compound auto fluorescence at 460 nm (blue) in HEK293 cell free culture (AID 720681)
# Method in brief: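 Blue fluorescence (Ex 405/Em 460 nm, triamterene-equivalent) was read immediately after pin transfer of compound or DMSO into medium (DMEM, 10% FBS) without cells.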
# [11] = qHTS assay to test for compound auto fluorescence at 535 nm (green) in HEK293 cell free culture (AID 720682)
# Method in brief: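 Each library compound, or DMSO control, is added by pintool to medium alone, comprising DMEM and 10% FBS. Emission at 535 nm following 485 nm excitation is quantified against fluorescein.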
# [12] = qHTS assay to test for compound auto fluorescence at 590 nm (red) in HEK293 cell free culture (AID 720683)
# Method in brief: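 Red-channel autofluorescence of compounds in culture medium (DMEM, 10% FBS), no cells, measured at 540/590 nm. Rose Bengal sodium is the reference fluorophore for equivalence.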
# [13] = qHTS assay to test for compound auto fluorescence at 590 nm (red) in HepG2 cell free culture (AID 720684)
# Method in brief: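 No cells present: MEM + 10% FBS only. Compound pinned in, red label read (540/590 nm). Activity = fluorescence equivalent to Rose Bengal sodium.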
# [14] = qHTS assay to test for compound auto fluorescence at 460 nm (blue) in HepG2 cell free culture (AID 720685)
# Method in brief: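 Cell-free plates of MEM plus 10% FBS received 23 nL compound or DMSO vehicle; blue-channel (405/460 nm) intensity scored against triamterene as reference fluorophore.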
# [15] = qHTS assay to test for compound auto fluorescence at 535 nm (green) in HepG2 cell free culture (AID 720686)
# [16] = qHTS assay to test for compound auto fluorescence at 460 nm (blue) in HepG2 cells (AID 720687)
# Method in brief: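 Blue-channel autofluorescence (Ex/Em 405/460 nm, triamterene-equivalent) was measured after 1 hr compound exposure at 37 C, 5% CO2. Cells were HepG2, plated overnight at 37 C in MEM plus 10% FBS.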
# [17] = target: Glucocorticoid receptor (Homo sapiens) (UniProt P04150); test: qHTS assay to identify small molecule antagonists of the glucocorticoid receptor (GR) signaling pathway (AID 720692; active = well fitted inhibition curve with a large enough effect in the signal ratio in the repeat runs, not every such curve was filed as active; the % refers to the signal ratio; note: potency is the fitted concentration of half-maximal effect)
# Method in brief: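 Read-out: beta-lactamase FRET substrate fluorescence, 2 h at room temperature, in HeLa cells stably carrying a GRE-driven bla reporter. Compounds were co-incubated with 5 nM dexamethasone agonist (final) for 18 h at 37 C.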
# [18] = qHTS assay to test for compound auto fluorescence at 590 nm (red) in HepG2 cells (AID 720674)
# Method in brief: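 1 hr compound incubation on HepG2 cells, 37 C, 5% CO2; plate read ex 540 nm / em 590 nm; intensities reported as Rose Bengal sodium equivalents.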
# [19] = target: Glucocorticoid receptor (Homo sapiens) (UniProt P04150); test: qHTS assay to identify small molecule agonists of the glucocorticoid receptor (GR) signaling pathway (AID 720691; active = well fitted activation curve with a large enough effect in the signal ratio in the repeat runs, not every such curve was filed as active; the % refers to the signal ratio); settings: GR-bla HeLa, beta-lactamase reporter ratio, 18 h; activation: at 62.4 µM (top of the series)
# Method in brief: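 HeLa GR-bla reporter line; cells pre-incubated 4 h, compound in DMSO 18 h at 37 C; LiveBLAzer B/G FRET substrate 2 h RT; fluorescence intensity read-out.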
# Chain of Glucocorticoid receptor (Homo sapiens) (P04150 whole entry, looked up): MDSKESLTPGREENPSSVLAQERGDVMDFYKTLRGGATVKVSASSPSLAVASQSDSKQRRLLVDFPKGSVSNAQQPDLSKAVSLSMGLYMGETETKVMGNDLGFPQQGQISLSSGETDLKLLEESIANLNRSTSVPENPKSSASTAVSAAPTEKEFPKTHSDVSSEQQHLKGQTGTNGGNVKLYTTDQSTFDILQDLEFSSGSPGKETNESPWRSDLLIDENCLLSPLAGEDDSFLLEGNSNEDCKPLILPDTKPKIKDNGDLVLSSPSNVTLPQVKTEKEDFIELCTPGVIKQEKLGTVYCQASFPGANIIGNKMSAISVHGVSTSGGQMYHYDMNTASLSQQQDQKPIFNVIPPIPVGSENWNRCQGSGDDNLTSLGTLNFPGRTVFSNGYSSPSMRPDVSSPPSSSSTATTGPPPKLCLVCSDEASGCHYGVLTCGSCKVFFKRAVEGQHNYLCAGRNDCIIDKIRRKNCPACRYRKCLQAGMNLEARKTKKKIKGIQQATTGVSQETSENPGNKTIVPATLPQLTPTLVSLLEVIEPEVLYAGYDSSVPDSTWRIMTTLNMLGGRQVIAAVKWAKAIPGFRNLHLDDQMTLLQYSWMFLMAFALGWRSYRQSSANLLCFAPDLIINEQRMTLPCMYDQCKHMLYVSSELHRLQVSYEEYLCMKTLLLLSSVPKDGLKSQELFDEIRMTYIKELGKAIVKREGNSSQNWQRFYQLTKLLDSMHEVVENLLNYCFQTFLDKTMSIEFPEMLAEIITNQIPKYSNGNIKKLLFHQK
Structure (SMILES),Potency [1],Potency [2],Potency [3],Potency [4],Potency [5],Potency [6],Potency [7],outcome [8],outcome [9],Potency [10],outcome [11],outcome [12],outcome [13],Potency [14],Potency [15],Potency [16],Potency [17],outcome [18],Potency [19]
Brc1cccc(-c2ccccc2)c1,inactive,inactive,inactive,inactive,0.436 µM (active),inactive,inactive,inactive,inactive,inactive,inactive,inactive,inactive,inactive,inactive,inactive,inactive,,
Cc1c([N+](=O)[O-])cc2c(c1[N+](=O)[O-])C(C)(C)CC2(C)C,inactive,inactive,inactive,,30.6 µM (active),inactive,inactive,inactive,inactive,inactive,,inactive,inactive,inactive,,inactive,inactive,inactive,inactive
CCCCC(CC)COC(=O)c1ccccc1C(=O)OCC(CC)CCCC (stereo not given),inactive,inactive,inactive,inactive,,inactive,inactive,,inactive,inactive,inactive,inactive,inactive,inactive,,inactive,,,inactive
COP(=O)(OC)Oc1ccc([N+](=O)[O-])cc1,inactive,inactive,inactive,inactive,inactive,,inactive,inactive,inactive,inactive,inactive,inactive,inactive,inactive,inactive,inactive,,,
CC(C)[C@@H](Nc1ccc(C(F)(F)F)cc1Cl)C(=O)OC(C#N)c1cccc(Oc2ccccc2)c1 (stereo not given in full),inactive,inactive,inactive,,26.3 µM (active),inactive,inactive,inactive,inactive,inactive,inactive,inactive,inactive,inactive,,inactive,,inactive,
CCC[CH2][Sn]([CH2]CCC)([CH2]CCC)[CH2]CCC,inactive,43.3 µM (active),19.3 µM (active),,4.86 µM (active),inactive,inactive,inactive,inactive,inactive,inactive,inactive,inactive,inactive,inactive,inactive,,inactive,
CC(C)N(C(=O)CCl)c1ccccc1,inactive,inactive and 30.6 µM (active),27.3 µM (active) and 38.6 µM (active),inactive,inactive,inactive,inactive,inactive,inactive,inactive,,inactive,inactive,inactive,inactive,inactive,24.5 µM (active),,
CN1CCc2cc(Cl)c(O)cc2[C@H]2c3ccccc3CC[C@@H]21,inactive,inactive,inactive,inactive,,inactive,inactive,inactive,inactive,inactive,inactive,inactive,inactive,inactive,inactive,inactive,,inactive,inactive
CCCCN(CCCC)C(=S)[S-].CCCCN(CCCC)C(=S)[S-].[Ni+2],inactive,inactive,inactive,inactive,,inactive,inactive,inactive,inactive,inactive,inactive,inactive,inactive,inactive,inactive,inactive,inactive,inactive,inactive
CC1(C)C(C=C(Cl)Cl)C1C(=O)OC(C#N)c1ccc(F)c(Oc2ccccc2)c1 (stereo not given),inactive,inactive,inactive,,54.5 µM (active),,inactive,inactive,inactive,inactive,inactive,inactive,inactive,inactive,inactive,inactive,,,
CCN1CCC2(CC1)COc1cc3c(cc12)N(C(=O)c1ccc(-c2ccc(-c4nnc(C)o4)cc2C)cc1)CC3,inactive,56.4 µM (active),56.4 µM (active),,7.96 µM (active),inactive,inactive,inactive,inactive,inactive,inactive,inactive,inactive,inactive,inactive,inactive,,inactive,
ClC1(Cl)C2(Cl)C3(Cl)C4(Cl)C(Cl)(Cl)C5(Cl)C3(Cl)C1(Cl)C5(Cl)C24Cl (stereo not given),inactive,inactive,inactive,inactive,,inactive,inactive,inactive,inactive,inactive,inactive,inactive,inactive,inactive,inactive,inactive,inactive,inactive,inactive
COP(=S)(OC)Oc1ccc([N+](=O)[O-])c(C)c1,inactive,inactive,inactive,,68.6 µM (active),inactive,inactive,inactive,inactive,inactive,,inactive,inactive,inactive,inactive,inactive,,inactive,inactive
O=S1(=O)OCC2C(CO1)C1(Cl)C(Cl)=C(Cl)C2(Cl)C1(Cl)Cl (stereo not given),inactive,inactive,inactive,,13.7 µM (active),,inactive,inactive,inactive,inactive,inactive,inactive,inactive,inactive,,inactive,17.4 µM (active),inactive,inactive
O=C(NC(=O)c1c(F)cccc1F)Nc1ccc(Oc2ccc(C(F)(F)F)cc2Cl)cc1F,inactive,inactive,inactive,,,inactive,inactive,inactive,,inactive,inactive,inactive,inactive,inactive,inactive,inactive,,inactive,
O=C(O)CCCCCCNC1c2ccccc2CCc2ccccc21,inactive,inactive,inactive,inactive,inactive,inactive,inactive,inactive,,inactive,inactive,inactive,inactive,inactive,inactive,inactive,inactive,,inactive

Structure (SMILES),Potency [1],Potency [2],Potency [3],Potency [4],Potency [5],Potency [6],Potency [7],outcome [8],outcome [9],Potency [10],outcome [11],outcome [12],outcome [13],Potency [14],Potency [15],Potency [16],Potency [17],outcome [18],Potency [19]
CSC(=O)c1c(C(F)F)nc(C(F)(F)F)c(C(=O)SC)c1CC(C)C,inactive,inactive,inactive,,,inactive,inactive,inactive,inactive,inactive,inactive,inactive,inactive,inactive,inactive,inactive,,,inactive
Oc1cc(Cl)cc(Cl)c1,inactive,inactive,inactive,,9.79 µM (active),inactive,inactive,inactive,inactive,inactive,inactive,inactive,inactive,inactive,inactive,inactive,inactive,inactive,inactive
O=S(=O)(NS(=O)(=O)C(F)(F)F)C(F)(F)F,inactive,inactive,inactive,inactive,,inactive,inactive,inactive,inactive,inactive,,inactive,inactive,inactive,inactive,inactive,,,
CC(C)C(Br)C(=O)NC(N)=O (stereo not given),inactive,inactive,inactive,,,inactive,inactive,inactive,inactive,inactive,inactive,inactive,inactive,inactive,inactive,inactive,,,
CC(=O)[O][Sn]([c]1ccccc1)([c]1ccccc1)[c]1ccccc1,inactive,3.44 µM (active),0.122 µM (active),15.4 µM (active),0.077 µM (active),inactive,inactive,inactive,inactive,inactive,,inactive,inactive,inactive,inactive,inactive,,,
CCC1(CC)C(=O)N=C(O)NC1=O,inactive,inactive,inactive,inactive,,,inactive,inactive,,inactive,,inactive,inactive,inactive,inactive,inactive,inactive,,inactive
Nc1ccc(N=Nc2ccccc2)cc1,13.7 µM (active),inactive,41.6 µM (active),,,,inactive,inactive,inactive,inactive,inactive,inactive,inactive,inactive,,inactive,54.9 µM (active),inactive,inactive
c1ccc2nc(N3CCNCC3)ccc2c1,inactive,inactive,inactive,inactive,,inactive,inactive,inactive,inactive,inactive,inactive,inactive,inactive,inactive,inactive,inactive,inactive,inactive,inactive
[O]=[Cr](=[O])([OH])[O][Cr](=[O])(=[O])[OH],inactive,19.5 µM (active) [middle of 4 runs],,inactive and 27.6 µM (active) and 30.6 µM (active),inactive and 13.8 µM (active) and 27.3 µM (active),inactive,inactive,inactive,inactive,inactive,,inactive,inactive,inactive,inactive,inactive,3.08 µM (active),inactive,
Nc1c(Cl)c(Cl)c(Cl)c(Cl)c1Cl,inactive,inactive,inactive,,,inactive,inactive,inactive,inactive,,,inactive,inactive,inactive,inactive,inactive,,inactive,
O=C(N[C@H]1N=C(c2ccccc2F)c2cccc3c2N(CC3)C1=O)c1cc2ccccc2[nH]1,inactive,inactive,inactive,inactive,,inactive,inactive,inactive,,inactive,inactive,inactive,inactive,inactive,inactive,inactive,,inactive,
CCC(C)Nc1c([N+](=O)[O-])cc(C(C)(C)C)cc1[N+](=O)[O-] (stereo not given),inactive,inactive,inactive,,,inactive,inactive,inactive,inactive,inactive,inactive,inactive,inactive,inactive,inactive,inactive,inactive,inactive,inactive
CNC(=O)CSP(=O)(OC)OC,inactive,inactive,inactive,inactive,inactive,inactive,inactive,inactive,inactive,inactive,inactive,inactive,inactive,inactive,inactive,inactive,inactive,,inactive
CC(C)=CC1C(C(=O)OC(C#N)c2cccc(Oc3ccccc3)c2)C1(C)C (stereo not given),inactive,,inactive,inactive,,inactive,inactive,inactive,inactive,inactive,inactive,inactive,inactive,inactive,inactive,inactive,,,inactive
O=C(Nc1ccc(F)cc1F)c1cccnc1Oc1cccc(C(F)(F)F)c1,inactive,,inactive,inactive,23.8 µM (active),inactive,inactive,inactive,inactive,inactive,inactive,inactive,inactive,inactive,inactive,inactive,inactive,inactive,inactive

# Source: PubChem BioAssay (Tox21)
